Results: ChEMBL document CHEMBL3988442, “University of Dundee, Small-Polar-MMV Screening Library” (2021)

What was measured:
[1] = biological target: T1, Aspartate--tRNA(Asp/Asn) ligase (Mycobacterium tuberculosis (strain ATCC 25618 / H37Rv)) (UniProt P9WFW3); experiment: Assay for Asp RNA synthetase-1 from Mycobacterium tuberculosis; format: functional; parameters: scale not given: direction of the effect not stated beside the values; conditions: 30 µM; note: in the data most compounds retested in dose-response had high values
T1 sequence (whole entry): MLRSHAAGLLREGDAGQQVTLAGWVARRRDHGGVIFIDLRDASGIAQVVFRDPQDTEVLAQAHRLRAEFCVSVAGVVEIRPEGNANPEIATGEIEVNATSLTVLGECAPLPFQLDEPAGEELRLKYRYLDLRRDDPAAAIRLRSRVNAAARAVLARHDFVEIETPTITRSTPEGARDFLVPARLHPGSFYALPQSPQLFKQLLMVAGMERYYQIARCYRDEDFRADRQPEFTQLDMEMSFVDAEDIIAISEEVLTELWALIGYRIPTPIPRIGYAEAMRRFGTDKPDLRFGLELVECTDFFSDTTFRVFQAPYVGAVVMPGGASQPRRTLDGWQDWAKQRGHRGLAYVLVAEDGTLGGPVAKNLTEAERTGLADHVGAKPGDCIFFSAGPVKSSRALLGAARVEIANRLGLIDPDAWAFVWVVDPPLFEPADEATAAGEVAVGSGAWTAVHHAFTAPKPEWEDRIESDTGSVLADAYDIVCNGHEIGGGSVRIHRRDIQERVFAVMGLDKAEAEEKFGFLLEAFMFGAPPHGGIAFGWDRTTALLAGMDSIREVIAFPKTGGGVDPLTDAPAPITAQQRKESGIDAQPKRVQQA

[2] = biological target: Shiga toxin 2 (Escherichia coli O157:H7) (UniProt P09385+P09386); experiment: E. coli 0.157:H7 Shiga Toxin SOP - stx2 screening assay; format: functional; parameters: scale not given: direction of the effect not stated beside the values; conditions: 30 µM

SMILES	Percent Effect [1]	Percent Effect [2]
COc1cc(CCC(C)O)c(OC)c2c1OCO2 (configuration not stated)	-0.435%	-10.2%
CC(C)CNC(=O)[C@H]1CCS(=O)(=O)[C@@H]2CN(Cc3ccc(Cl)cc3)C[C@H]12	-0.0704%	-5.7%
O=C(NCc1nnc2n1CCCCC2)N1CCc2sccc2C1	-4.29%	-45.2%
Cc1n[nH]c(C)c1C1CCCN1C(=O)NCCSC(C)(C)C (configuration not stated)	3.45%	-9.79%
CCc1nc(CN(CC(N)=O)C(C)C)cs1	0.799%	-3.84%
NC(=O)c1ccc(N2CCCCC2)c(NC(=O)c2cc(Br)ccc2F)c1	11%	-50.5%
CNC(=O)c1cc2c(nc1NCC(C)C)CCN(S(=O)(=O)C1CC1)CC2	-2.58%	1.28%
COCCC(=O)Nc1ccnc(Oc2ccccc2)c1	13.9%	-27.8%
CN(CC1CN(Cc2cn3ccsc3n2)CCO1)c1cccnn1 (configuration not stated)	-3.78%	-9.36%
COc1cccc(CNC(=O)C(c2cccc(F)c2)N2CCOCC2)c1 (configuration not stated)	1.86%	-6.55%
CCCN1CCCn2nc(CNC(=O)CCc3scnc3C)cc2C1	-0.334%	3.64%
Cc1nc(C2CCCN(C(=O)CCCn3cccn3)C2)no1 (configuration not stated)	-5.28%	-27.3%
COc1cccc2cc(CNC(C)(C)C(=O)N3CCC(O)CC3)oc12	-1.57%	4.9%
Cc1nc(C)n(CC2CCCN2Cc2cscn2)n1 (configuration not stated)	-5.82%	24.1%
CCN1CCN(c2nc(C(C)C)nc3c(C)nn(CC)c23)CC1	-2.11%	-52.4%
O=C1NCc2ccc(NC(=O)C3CCCN3c3nccs3)cc21 (configuration not stated)	0.522%	-17.5%
O=C(NCCN1CCC(c2cccs2)CC1)c1ccccc1C(F)(F)F	-10.3%	-49.7%
CCc1nnc2n1CCN(Cc1nc(-c3ccoc3)no1)C2	-5.61%	-17.8%
O=C(c1ccc2c(c1)OCO2)N1CCCSCC1CN1CCCC1 (configuration not stated)	-0.0437%	-5.02%
O=C(NCC1CCOC1)c1cc(-c2cccc(Cl)c2)on1 (configuration not stated)	1.64%	-6.35%
CC(C)c1ncncc1C(=O)N1CCCN(Cc2cccs2)CC1	-3.79%	6.52%
CC(O)CN1CCC(CNCc2c[nH]nc2C(C)(C)C)CC1 (configuration not stated)	0.384%	14.9%
CSc1ccc(NS(=O)(=O)c2cnn(C)c2)cn1	1.57%	-7.54%
Cc1nn(C)c2c(NCCCn3cccn3)ncnc12	-6.88%	-37.5%
CCn1ccnc1CN1CCCN(C(=O)c2cccc(C#N)c2)CC1	0.189%	-8.53%
Cc1cc(=O)[nH]c(NCCNC(=O)C(c2ccc(F)cc2)N(C)C)n1 (configuration not stated)	-2.14%	-65.1%

SMILES	Percent Effect [1]	Percent Effect [2]
CN(C)c1cc(CNC(=O)Nc2ccc(F)cc2)ccn1	3.3%	-156%
CC(C)Oc1cccc(C(=O)C2CCCN(C(=O)c3ccccn3)C2)c1 (configuration not stated)	-1.79%	6.16%
CCCn1nc2c(cc1=O)CN(CC(=O)Nc1nnc(C)s1)CC2	8.7%	-2.85%
CC1CCN(C(=O)c2cccc3ncccc23)CC1	-1.51%	5.74%
CC(C)CNC(=O)NC(=O)CNc1ccccc1SCC(C)C#N (configuration not stated)	-5.03%	4.99%
c1ccc2cc(OCCN3CCn4c(nnc4C4CC4)C3)ccc2c1	3.95%	-16.6%
Cc1cc(CN2CCCC2c2noc(C)n2)no1 (configuration not stated)	-5.01%	-5.29%
CN(C)c1ccc(C(=O)N2CCN(Cc3cscn3)CC2)cc1F	5.95%	-20.8%
CNc1nc(CNC(=O)Nc2ccccc2SC)cs1	-0.278%	22.5%
c1cnnc(NCC2CN(Cc3cccc4c3OCCO4)CCO2)c1 (configuration not stated)	-1.18%	-1.74%
CS(=O)(=O)CCC(=O)N1CCC2(CCCN(C3CCOCC3)C2=O)C1 (configuration not stated)	3.37%	-8.62%
O=C(c1cc(F)ccc1F)C1CCN(C(=O)c2ccc(=O)[nH]n2)CC1	0.519%	28.6%
Cc1noc(C(C)N2CCN(CCCN3CCCC3=O)CC2)n1 (configuration not stated)	0.409%	4.39%
CCCS(=O)(=O)N1CCN(c2cc(-n3cnc(C)c3C)nc(C)n2)CC1	-3.39%	-17.5%
CCNc1cc2c(nn1)CCN(C(=O)c1ccnc(N(C)C)c1)C2	0.611%	3.23%
Cn1ccnc1CN1CCN(CC(O)c2cccc(F)c2)CC1 (configuration not stated)	1.53%	14%
Cc1cc(F)cc(S(=O)(=O)NCCCN2CCC(O)CC2)c1	4.04%	-67.2%
Cc1cnn(CC2CCCN2C(=O)CCc2ccsc2)c1 (configuration not stated)	-3.37%	14.6%
CN(C)S(=O)(=O)c1ccc(CN2CCCC2CO)o1 (configuration not stated)	-0.169%	24%
COc1ccc(C)cc1CN1CCCC1Cn1nc(C)nc1C (configuration not stated)	-7.82%	-25.1%
O=C(NCCNc1ncccn1)N1CCSCC1	-0.235%	17.7%
CC(C)OCCN(C)C(C)c1cccc(S(N)(=O)=O)c1 (configuration not stated)	-3.29%	-16.4%
COc1ccc(CNC(=O)NCc2c(C)cc(C)[nH]c2=O)cc1	4.97%	34.9%
CCCc1nc(NCCCO)c2c(n1)c(C)nn2CC	-5.08%	-4.19%
CCc1nc(COc2ccc(OCc3cnn(C)c3)cc2)no1	0.524%	-31%
